The text below walks through data of ChEMBL document CHEMBL4296182, “CO-ADD screening of NIH NCI Diversity Set V”.

One experiment has as its system Staphylococcus aureus. The experiment can be described thus: Antibacterial activity against Staphylococcus aureus MRSA ATCC 43300 (CO-ADD:GP_020); MIC in CAMBH media using NBS plates, by Resazurin F(560/590). The format is functional. Conditions: Concentration 20 uM, ASSAY_TEST Inhibition of Bacterial Growth, detection method Resazurin, Fluorescence (ex560/em590), MEDIA CAMHB, plate type 384well, CORNING #3640, time 18 hr.

The test system of another experiment is Acinetobacter baumannii. Briefly: Antibacterial activity against Acinetobacter baumannii ATCC 19606 (CO-ADD:GN_034); MIC in CAMBH media using NBS plates, by Resazurin F(560/590). To be noted: Concentration 20 uM, ASSAY_TEST Inhibition of Bacterial Growth, detection method Resazurin, Fluorescence (ex560/em590), MEDIA CAMHB, plate type 384well, CORNING #3640, time 18 hr. Type of experiment: functional. In general terms: The colour change of resazurin is a common sign of viable cells or microbes.

In the next experiment the test system is Escherichia coli. The experiment can be described thus: Antibacterial activity against Escherichia coli ATCC 25922 (CO-ADD:GN_001); MIC in CAMBH media using NBS plates, by Resazurin F(560/590). The format is functional. To be noted: Concentration 20 uM, ASSAY_TEST Inhibition of Bacterial Growth, detection method Resazurin, Fluorescence (ex560/em590), MEDIA CAMHB, plate type 384well, CORNING #3640, time 18 hr.

The subject of a further experiment is Klebsiella pneumoniae. Conditions: Concentration 20 uM; ASSAY_TEST Inhibition of Bacterial Growth; detection method Absorption (OD600); MEDIA CAMHB; plate type 384well; NBS; CORNING #3640; time 18 hr.
Another experiment deals with Candida albicans. To be noted: 20 µM.
The test system of another experiment is Cryptococcus neoformans. To be noted: Concentration 20 uM; ASSAY_TEST Inhibition of Fungal Growth; detection method Resazurin; Absorption (OD600-OD570); plate type 384well; NBS; CORNING #3640.

In general, Inhibition refers to the drop in the measured response relative to a control, in per cent.

Structures are written as SMILES. For part of these data: Potency and affinity values are given separately.

Turning to `Cc1ccc(-c2nc(-c3nccc4ccccc34)oc2-c2ccccc2)cc1`, the Inhibition was 17.39% with Staphylococcus aureus; 5.86% in the experiment on Acinetobacter baumannii; 4.4% in the experiment with Escherichia coli; 6.85% in the experiment with Klebsiella pneumoniae; 18.7% in the experiment with Candida albicans; -2.8% with Cryptococcus neoformans.

In the case of `CCOC(=O)c1nn(C)c2[nH]c(=O)n(C)c(=O)c12`, the Inhibition in the experiment with Staphylococcus aureus is 7.94%; with Acinetobacter baumannii, 11.46%; in the experiment on Escherichia coli it was 12.75%; with Klebsiella pneumoniae, 11.59%; in the experiment with Candida albicans it was 2.22%; with Cryptococcus neoformans, -11.62%.

In the case of `NNC(=O)c1nnsc1-c1csnn1`, the Inhibition is -28.09% with Staphylococcus aureus; 0.78% in the experiment with Acinetobacter baumannii; -18.51% with Escherichia coli; 1.34% in the experiment on Klebsiella pneumoniae; 13.6% in the experiment on Candida albicans; 15.04% in the experiment on Cryptococcus neoformans.

Consider `NC1=C2C(=O)c3ccccc3C(=O)C2=C(N)CC1`, for which the Inhibition in the experiment on Staphylococcus aureus is -13.27%; in the experiment with Acinetobacter baumannii, 1.08%; in the experiment on Escherichia coli, -5.53%; in the experiment with Klebsiella pneumoniae it was 8.56%; in the experiment with Candida albicans it was 22.9%; with Cryptococcus neoformans, -5.51%.

With `COc1ccn(C2CCCCO2)c(=O)n1` (stereo not given), the Inhibition is 1.35% in the experiment on Staphylococcus aureus; -10.23% with Acinetobacter baumannii; 3.33% in the experiment with Escherichia coli; 6.04% with Klebsiella pneumoniae; 0.65% in the experiment with Candida albicans; -5.3% in the experiment with Cryptococcus neoformans.

For the molecule `CC(C)(C)n1nc(C2CC2)cc1NC(=O)Nc1ccccc1`, the Inhibition in the experiment on Staphylococcus aureus is 5.22%; in the experiment on Acinetobacter baumannii, -11.36%; in the experiment with Escherichia coli it was 8.62%; with Klebsiella pneumoniae it was 7.92%; with Candida albicans, 1.47%; in the experiment with Cryptococcus neoformans it was -6.02%.

With `COc1ccc2c(c1)CCCN2C(=N)Nc1ccc(Cl)cc1`, the Inhibition is -10.2% in the experiment on Staphylococcus aureus; 2.99% in the experiment on Acinetobacter baumannii; -14.68% in the experiment on Escherichia coli; 7.66% in the experiment with Klebsiella pneumoniae; 3.95% in the experiment on Candida albicans; 6.87% with Cryptococcus neoformans.

As for `O=c1[nH]cc(Cl)cc1Cl`, the Inhibition is 16.39% in the experiment on Staphylococcus aureus; -19.78% in the experiment with Acinetobacter baumannii; 16.35% in the experiment with Escherichia coli; 10.84% with Klebsiella pneumoniae; -0.92% in the experiment with Candida albicans; 0.46% in the experiment with Cryptococcus neoformans.

On to `NC(=O)c1cc(Br)cc(C2CCCCC2)c1O`, for which the Inhibition was 12.02% in the experiment on Staphylococcus aureus; -1.26% with Acinetobacter baumannii; 2.39% in the experiment on Escherichia coli; 15.38% with Klebsiella pneumoniae; 2.63% with Candida albicans; -10.76% with Cryptococcus neoformans.

For `CC(=O)Oc1c(C)c(OC(C)=O)c2c(c1C(C)=O)OC1CC(=O)C(C(C)=O)=C(O)C21C` (stereo not given), the Inhibition is 13.8% in the experiment on Staphylococcus aureus; -11.04% with Acinetobacter baumannii; 18.15% with Escherichia coli; 8.45% in the experiment on Klebsiella pneumoniae; 3.77% in the experiment with Candida albicans; -8.61% in the experiment on Cryptococcus neoformans.

Turning to `O=C(Nc1ccc(Oc2ccc(NC(=O)Nc3ccccc3Cl)cc2)cc1)Nc1ccccc1Cl`, the Inhibition was 19.6% with Staphylococcus aureus; -10.42% in the experiment on Acinetobacter baumannii; 14.43% with Escherichia coli; 12.03% in the experiment with Klebsiella pneumoniae; 16% with Candida albicans; 6.13% in the experiment with Cryptococcus neoformans.

For `Cc1ccccc1N=C(S)Nc1ccccn1`, the Inhibition in the experiment on Staphylococcus aureus is -11.3%; with Acinetobacter baumannii, 17.16%; with Escherichia coli, -8.87%; in the experiment with Klebsiella pneumoniae, 16.17%; in the experiment on Candida albicans, 15.5%; in the experiment with Cryptococcus neoformans it was 4.14%.

In the case of `Cc1ccc(-n2nnnc2-c2cccnc2)cc1`, the Inhibition in the experiment with Staphylococcus aureus was 21.74%; in the experiment with Acinetobacter baumannii, -2.15%; in the experiment on Escherichia coli it was 12.35%; with Klebsiella pneumoniae it was 4.8%; in the experiment with Candida albicans, -0.65%; with Cryptococcus neoformans it was -9.13%.

Regarding `O=c1[nH]c(=S)c2ncn(-c3ccccc3)c2[nH]1`, the Inhibition in the experiment with Staphylococcus aureus is -3.01%; in the experiment on Acinetobacter baumannii it was -10.26%; with Escherichia coli, 3.12%; in the experiment on Klebsiella pneumoniae, 1.95%; with Candida albicans, 9.78%; in the experiment with Cryptococcus neoformans it was -2.67%.

For the molecule `O=C1C(Cl)=C(O)C2(Cl)C(Cl)=C(Cl)C12Cl` (stereo not given), the Inhibition in the experiment on Staphylococcus aureus is 15.05%; in the experiment on Acinetobacter baumannii, 13.34%; with Escherichia coli, 5.55%; with Klebsiella pneumoniae, 11.98%; in the experiment with Candida albicans it was 9.34%; in the experiment on Cryptococcus neoformans it was -12.02%.

As to `CCCCCCCCCCC(C(=O)O)C1(C(=O)O)CCC(=O)O1` (stereo not given), the Inhibition with Staphylococcus aureus was 8.92%; in the experiment on Acinetobacter baumannii it was 10.41%; in the experiment with Escherichia coli it was 4.35%; with Klebsiella pneumoniae it was 3.55%; in the experiment on Candida albicans, 8.22%; in the experiment on Cryptococcus neoformans, -9.1%.

Consider `CN1CCN(C(=O)Nc2ccc([N+](=O)[O-])cc2)CC1`, for which the Inhibition in the experiment with Staphylococcus aureus was 7.33%; in the experiment on Acinetobacter baumannii, 6.21%; in the experiment on Escherichia coli, 0.54%; in the experiment on Klebsiella pneumoniae, 6.75%; in the experiment with Candida albicans it was 1.28%; in the experiment on Cryptococcus neoformans, -7.02%.

Take `C[C@@H]1C[C@H]2OC(=O)[C@@]3(C)CCC[C@@](C)([C@@H]23)[C@@]1(O)CCc1ccoc1`: the Inhibition in the experiment on Staphylococcus aureus was -8.43%; with Acinetobacter baumannii it was -3.35%; in the experiment on Escherichia coli it was -14.05%; with Klebsiella pneumoniae it was 4.6%; with Candida albicans it was -0.12%; in the experiment on Cryptococcus neoformans, -1.32%.

On to `Cc1cc(NC(=O)Nc2cc(Cl)ccc2C)no1`, for which the Inhibition is -16.99% in the experiment on Staphylococcus aureus; 4.24% in the experiment on Acinetobacter baumannii; -3.34% with Escherichia coli; 4.74% in the experiment with Klebsiella pneumoniae; 19.4% in the experiment on Candida albicans; -2.52% with Cryptococcus neoformans.

As for `O=C(CC1C=Cc2ccccc2N1C(=O)c1ccccc1)c1ccccc1` (stereo not given), the Inhibition in the experiment with Staphylococcus aureus was 3.75%; in the experiment with Acinetobacter baumannii it was 6.29%; in the experiment on Escherichia coli, 9.32%; in the experiment with Klebsiella pneumoniae, 9.71%; with Candida albicans, 2.1%; with Cryptococcus neoformans, -5.82%.

As to `Cc1cccc(N2CCN(CC(O)COc3ccccc3Cl)CC2)c1` (stereo not given), the Inhibition in the experiment on Staphylococcus aureus was 6.25%; in the experiment on Acinetobacter baumannii, 7.51%; in the experiment on Escherichia coli it was 7.94%; in the experiment on Klebsiella pneumoniae, 12.03%; in the experiment with Candida albicans, -0.3%; with Cryptococcus neoformans, -18.69%.

For the molecule `O=C(NN1CCCCC1)NN1CCCCC1`, the Inhibition in the experiment with Staphylococcus aureus is 9.98%; in the experiment with Acinetobacter baumannii, 7.95%; with Escherichia coli it was 2.92%; with Klebsiella pneumoniae, -4.05%; with Candida albicans it was 1.96%; in the experiment on Cryptococcus neoformans, -2.31%.

In the case of `CCOC(=O)C(C)c1c(C(=O)c2ccc(C)nc2)c2ccccc2n1C` (stereo not given), the Inhibition with Staphylococcus aureus was 10.11%; in the experiment with Acinetobacter baumannii, 9.14%; in the experiment on Escherichia coli, -0.3%; in the experiment on Klebsiella pneumoniae it was 16.34%; in the experiment with Candida albicans, 0.68%; with Cryptococcus neoformans it was -10.08%.

As for `COCCn1c2nc(=O)n(-c3ccccc3)c(=O)c-2nc2ccccc21`, the Inhibition in the experiment on Staphylococcus aureus is 12.62%; in the experiment with Acinetobacter baumannii it was -2.61%; in the experiment on Escherichia coli, 6.79%; in the experiment on Klebsiella pneumoniae, 23.4%; with Candida albicans, 1.39%; in the experiment with Cryptococcus neoformans it was 4.88%.

With `FC(F)(F)c1cccc(-c2nc3nc(Cl)c(Cl)nc3[nH]2)c1`, the Inhibition in the experiment on Staphylococcus aureus is -14.72%; in the experiment on Acinetobacter baumannii it was 9.89%; with Escherichia coli it was 3.39%; in the experiment with Klebsiella pneumoniae, 6.13%; in the experiment with Candida albicans, 4.41%; in the experiment on Cryptococcus neoformans, 33.54%.
